HepG2 viability = qHTS for Inhibitors of TGF-b: Cytotox Counterscreen; hit rate 0.76% among 410,000; HepG2 CAGA-GFP viability, ATP luminescence, 18 h; Potency, µM (top dose mostly 46.1 µM), actives largely listed as cytotoxic
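CellTiter-Glo luminescence gave cytotoxicity after 18 hours at 37 degrees C. The cells were HepG2 CAGA-GFP in 1% FBS DMEM, stimulated with 500 pg/mL TGF-beta after compound addition. %Activity was normalised to no-cell wells (complete cell-killing) and DMSO (no toxicity), and curves were fitted and classified.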
TGFb SMAD3 inh = qHTS for Inhibitors of TGF-b | HepG2 CAGA-GFP TGF-b/SMAD3 reporter, GFP fluorescence, 18 h; TGF-beta stimulated, 500 pg/mL final | Potency, µM (titrated, usually from 46.1 µM), usual class: inhibitors | hit rate 1.2% among 410,000 | AID 588855, 2011; note: nearly all actives have a fitted effect of over 65% in size
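Per well, imaged GFP fluorescence of HEPG2 CAGA-GFP cells gives the signal; cells get compound, then TGF-beta (500 pg/mL final), 18 h at 37 degrees C; %Activity versus -TGF-beta and +DMSO controls.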
DRD3 agonist = qHTS of D3 Dopamine Receptor Agonist: qHTS; D(3) dopamine receptor (Homo sapiens), P35462; D3R DiscoveRx beta-arrestin cells, luminescence, 90 min; max activation, %; hit rate 0.58% among 410,000; in the data active = max activation above about 30%
Target sequence (P35462 whole entry, looked up): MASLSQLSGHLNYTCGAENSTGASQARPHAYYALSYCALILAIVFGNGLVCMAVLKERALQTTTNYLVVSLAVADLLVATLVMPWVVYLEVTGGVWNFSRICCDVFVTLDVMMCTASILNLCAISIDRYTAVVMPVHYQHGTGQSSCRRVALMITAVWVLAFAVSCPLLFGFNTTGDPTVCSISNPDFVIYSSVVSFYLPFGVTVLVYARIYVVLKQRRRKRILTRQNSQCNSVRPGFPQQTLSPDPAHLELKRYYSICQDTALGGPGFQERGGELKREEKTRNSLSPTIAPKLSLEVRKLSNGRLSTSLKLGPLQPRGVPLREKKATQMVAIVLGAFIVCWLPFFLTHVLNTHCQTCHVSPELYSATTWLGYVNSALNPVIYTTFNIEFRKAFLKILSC
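Cells at 1500/well, incubated overnight, then treated with pinned compounds (dopamine as control) for 90 min at 37 degrees C. DiscoveRx reagent added for 30 - 60 minutes at room temperature; luminescence read.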
D3 antag = qHTS of D3 Dopamine Receptor Antagonist: qHTS | D3R cells, DiscoveRx beta-arrestin luminescence, antagonist mode; hits give low values | hit rate 2.5% among 360,000 | max response, negative = inhibition, % | D(3) dopamine receptor (Homo sapiens), P35462; in the data active = max response below about -50%; inconclusive = no clear call, values can overlap the other calls
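Cells plated overnight at 1500 cells/well, then exposed to library compounds with dopamine controls for 90 minutes at 37 degrees C. DiscoveRx reagent added for 30–60 minutes at room temperature; luminescence read, quantitative HTS format.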
S2 tox = Viability Counterscreen for Primary qHTS for Inhibitors of ATXN expression | hit rate 0.49% among 400,000 | Potency, µM (doses to about 56.7 µM), most hits filed as cytotoxic | S2 cells (HEK-293 line with an ATXN2-luciferase reporter) viability, CellTiter-Fluor protease fluorescence, 24 h; note: nearly all actives have a fitted effect of over 40% in size
ATXN2 expr inh = Primary qHTS for Inhibitors of ATXN expression; Potency, µM (titrated, usually from 57 µM), actives largely listed as inhibitors; hit rate 0.72% among 360,000; HEK-293 ATXN2-luciferase reporter, luminescence, 24 h; note: nearly all actives have a fitted effect of over 55% in size
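ATXN2-luciferase reporter cells (luciferase flanked by upstream and downstream ATXN2 gene portions) were treated 24 h at 37 °C with compounds at up to 57 uM. SteadyGlo luminescence gave expression; GF-AFC fluorescence gave viability.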
Numbers stand for hits; 0 = inactive; ? = inconclusive; - = no result given; ! = not active in a repeat. Most compounds without a hit are left out; they make up all but 4.8% or so of the library. Unless noted, calls come from the whole dose curve; as a rule, active = well fitted curve in the direction sought with a large enough effect; inconclusive = small, poorly fitted or top-dose-only effect, or another doubt; inactive = no such curve, though single readings can be large; an effect the other way counts as inactive or inconclusive.

SMILES | HepG2 viability | TGFb SMAD3 inh | DRD3 agonist | D3 antag | S2 tox | ATXN2 expr inh
CCC(=O)N1Cc2cc(C(=O)Nc3nccs3)nc(-c3cccc(-c4ccccc4OC)c3)c2[C@H]1CCO | - | - | 60.9 | 0 | ? | ?
CCN(CC)c1ccc2c(-c3ccc(S(=O)(=O)O)cc3S(=O)(=O)[O-])c3ccc(=[N+](CC)CC)cc-3oc2c1 | 0 | 0 | 0 | 0 | 12.6µM | ?
COc1cc(/C=C/C(=O)OCC(=O)NC(=O)NC23CC4CC(CC(C4)C2)C3)ccc1OCC#N | 0 | 0 | 0 | -53.1 | 0 | 0
O=C(Nc1ccc(C(F)(F)F)cc1Cl)c1ccc(Cn2cc(Br)cn2)o1 | 0 | ? | 0 | -75.3 | 0 | 0
CN1CCN(c2nc(-c3ccccn3)nc3ccccc23)CC1 | 0 | 0 | 0 | -50.7 | ? | ?
CCOC(=O)c1sc(NC(=O)/C=C/c2cnn(C)c2C)c(C(=O)OC(C)C)c1C | 0 | 0 | 34.5 | 0 | 0 | 0
CN(C)S(=O)(=O)c1ccc(S(=O)(=O)Nc2ccc3c(c2)oc2ccccc23)cc1 | 0 | 11.2µM | 0 | 0 | 0 | 0
CSc1cccc(NC(=O)C2CCCN(C(=O)c3cnn(-c4ccc(F)cc4)c3-n3cccc3)C2)c1 (stereo not given) | 0 | 18µM | 0 | - | - | -
CCN1CCCC1CNC(=O)c1cnn(-c2nccc(-c3cccs3)n2)c1C1CC1 (stereo not given) | - | - | - | - | 0 | -
Cc1ccc(NCc2nc3ccccc3n2CCOc2ccccc2C)cc1 | 0 | ? | 0 | - | ? | 0
COc1ccc(-c2nnc(SCC(=O)NCc3ccccc3)nc2-c2ccc(OC)c(OC)c2)cc1OC | 0 | 0 | 0 | - | - | -
O=[N+]([O-])c1ccc(/C=N/NC(=S)Nc2ccccc2)o1 | 0 | ? | 0 | 0 | 0 | 0
CNC(C)[C@@H]1CC[C@@H](N)[C@@H](O[C@H]2[C@H](O)[C@@H](O[C@H]3OC[C@](C)(O)[C@H](NC)[C@H]3O)[C@H](N)C[C@@H]2N)O1 (stereo not given in full) | - | - | 0 | - | 0 | -
OC(CN1CCCCC1)Cn1c2ccc(Cl)cc2c2cc(Cl)ccc21 (stereo not given) | 0 | ? | 0 | ? | ? | ?
Cn1c(SCC(=O)Nc2ccccc2)nc2c([nH]c3ccccc32)c1=O | 0 | 0 | 0 | 0 | ? | ?
Cc1cc(Nc2cnc3ccccc3n2)n(-c2ccccc2)n1 | 0 | ? | 0 | 0 | 0 | 0
COc1ccc2c(c1)CC(C(=O)NCCN1CCN(c3ccccc3F)CC1)CO2 (stereo not given) | 0 | 0 | 0 | - | 0 | 0
CCN(N=O)c1ccc(/C=C2\C=Cc3ccccc32)cc1 | 0 | 0 | - | - | - | -
CC(=O)c1cc(C#N)c(SCC(=O)O)nc1C | 0 | 0 | 0 | 0 | 0 | 0
CCC(C)NC(=O)CCSc1nc(-c2ccc(OC)cc2)cc(C(F)(F)F)n1 (stereo not given) | 0 | 0 | 0 | - | 0 | 0
O=[N+]([O-])c1c(NCCCO)cc(SCc2ccco2)c2nonc12 | 0 | 11µM | 0 | -63 | - | 0
O=C(NCC1(N2CCCCC2)CCCCC1)c1ccc(-n2cc(NC(=O)c3cccnc3)cn2)cc1 | - | - | - | - | 0 | -
CCn1ncc(C2=NOC(C(=O)Nc3cnn(C45CC6CC(CC(C6)C4)C5)c3)C2)c1C (stereo not given) | 0 | 0 | 0 | 0 | ? | 28.2µM
Nc1ccn([C@@H]2O[C@H](C(=O)N(CCC3=CCCCC3)CC3CC3)[C@@H](O)[C@H]2O)c(=O)n1 | 0 | 0 | 40.2 | 0 | 0 | 0
CC1CCCCN1CCNC(=O)Cn1nc(-c2ccccc2)ccc1=O (stereo not given) | 0 | 0 | 0 | -98 | 0 | 0
SMILES | HepG2 viability | TGFb SMAD3 inh | DRD3 agonist | D3 antag | S2 tox | ATXN2 expr inh
O=C1/C(=C\c2cccs2)CCC/C1=C\c1cccs1 | - | - | 0 | - | - | -
COc1ccc(CNS(=O)(=O)NCc2ccccc2)cc1 | 0 | 0 | 0 | 0 | 0 | 0
O[C@@H]1CO[C@H]2[C@@H]1OC[C@@H]2O | - | - | 0 | - | ? | 0
COc1ccccc1NS(=O)(=O)c1ccc(OC)c([N+](=O)[O-])c1 | 0 | 0 | 0 | 0 | 0 | 0
CCCCCCCC[n+]1cccc(C(=O)N(CC)CC)c1 | 0 | 0 | 0 | 0 | 0 | -
COC(=O)c1ccccc1NC(=O)Cc1nc(-c2ccc(OC)cc2)no1 | 18µM | ? | 0 | - | - | -
Cc1ccc(C)c(NC(=S)NNC(=O)c2csc3c2CCC(C)C3)c1 (stereo not given) | 0 | ? | 0 | -60 | 0 | 0
CCCC[C@@H](CN[C@H](C)CNC)NCC1CCC(C(C)(C)C)CC1 (stereo not given in full) | 17.8µM | ? | 0 | 0 | 31.6µM | 35.5µM
COc1ccc(-c2nnc(Nc3nc4c(OC)cccc4s3)o2)c(OC)c1 | 0 | 0 | 0 | -68 | ? | ?
CCn1c2ccccc2c2cc(NC(=O)COC(=O)Cc3cn4ccsc4n3)ccc21 | 0 | ? | 0 | 0 | 0 | 28µM
O=C(CN1CCC(n2nnc3ccccc32)CC1)Nc1ccc2c(c1)CCC2 | 0 | 0 | 0 | -65.1 | 0 | 0
COC(=O)C1=C[C@@H](C(=O)OC)[C@@H]2C3=C(C(=O)[C@@]2(CC(C)C)NC(=O)c2ccccc2)[C@H](C)n2c(=O)n(-c4ccccc4)c(=O)n2[C@@H]3C1 | 0 | ? | - | - | - | -
Cc1cccc(NC(=S)NC2CC3CCCC(C2)N3Cc2cccs2)c1C (stereo not given) | 0 | 0 | 0 | -72 | 0 | 0
CCC(C)c1ccc(OCCN2CCCC2)cc1 (stereo not given) | 0 | 0 | 0 | -78 | 0 | 0
CSc1cccc(NC(=O)CC(c2ccc(F)cc2)N2Cc3ccccc3C2=O)c1 (stereo not given) | 0 | ? | 0 | - | - | -
Cn1c(=O)c2cc(NC(=S)NCc3ccccc3F)ccc2n1Cc1ccccc1 | 0 | 0 | 0 | 0 | 0 | 0
CC(C)CC(=O)NCCc1ccncc1 | 2.8µM | 0 | 0 | 0 | 0 | 0
C=CCn1c(CCNC(=O)c2ccco2)nc2ccccc21 | 0 | 0 | 0 | -74 | 0 | 0
Cc1[nH]nc2c1C(c1cc(Br)cs1)C(C#N)=C(N)O2 (stereo not given) | 0 | 10µM | 0 | 0 | 0 | 0
CCCOc1ccc(F)cc1-c1cc(C(=O)Nc2ccc(OC)c(OC)c2)[nH]n1 | 0 | ? | 0 | 0 | ? | ?
CCn1c(/N=C/c2ccc(OC)cc2O)nc2ccccc21 | 0 | 0 | 0 | 0 | 0 | 0
COc1ccc(Cl)cc1Cn1c(C)c(C(=O)NCc2cccc(C(F)(F)F)c2)sc1=O | 0 | ? | 0 | -60 | 0 | 0
O=C(Nc1ccc(Br)cc1)c1cc(S(=O)(=O)NC2CCCC2)ccc1F | 0 | ? | 0 | - | ? | ?
CCOc1cccc(C(=O)N(Cc2ccc(F)cc2)C2CCS(=O)(=O)C2)c1 (stereo not given) | 0 | 0 | 38.1 | 0 | 0 | 0
Cc1cc(C)n(CCNC(=O)c2cc(COc3c(F)cccc3F)on2)n1 | 0 | 0 | 0 | 0 | 0 | 0
CCOC(=O)c1ccc(NC(=O)CN2CCc3ccccc3C2)cc1 | 0 | 0 | 0 | -62 | 0 | 0
Cc1ccc(NC(=O)Cc2ccc(-n3c(C)nc4cccnc43)cc2)c(Cl)c1 | 0 | ? | 0 | - | - | -
